Screen size: about 2,400 compounds; about 20 (0.8%) were called active. About 19% were inconclusive and are not listed.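 Rule for the calls: active = fitted half-maximal concentration for signal decrease at or below twice the top tested dose, in every repeat run; inconclusive = repeat runs disagree, or flat partial inhibition, or poor fit; inactive = all runs flat, wrong-direction or potency beyond limit.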 A selection follows. Entries with a potency or affinity are not part of this list.
Assay: decrease of heat-induced HSF-1 GFP reporter, dose response, NIH3T3 R4 cells, GFP/RFP, cherry-pick, set 4 (AID 588827);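 note: 0% = neutral control wells and -100% = didemnin B at 400 nM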
Details: NIH3T3 R4 HSF-1 GFP reporter, heat shock, 48 h; series mostly up to 19.5 µM; activity change, negative = inhibition: at the top concentration

Activity change, negative = inhibition, inactive:
Nc1ncnc2oc(-c3ccco3)c(-c3ccco3)c12 -24.9%
CCN1CC2([N+](=O)[O-])C=CC(=O)C([N+](=O)[O-])(C1)C2CC(=O)c1ccccc1 (stereo not given) -27.8%
CCOC(=O)c1c(N)sc2c(O)c(Br)ccc12 -15.5%
Cc1[nH]c2ccccc2c1/C=C/c1nc2ccccc2c(=O)n1-c1cccc([N+](=O)[O-])c1 -7.65%
O=C(c1ccc([N+](=O)[O-])s1)N1CCN(c2cccc(Cl)c2)CC1 -14.1%
O=C(O)c1cccc(COc2ccc3c(c2)CCC3)c1 19.3%
CC(C)c1ccc(-c2nc3ccccc3s2)cc1 -15.1%
CC1=Nc2ccc(C)c3nc(C)cc(c23)N1c1ccc(C)cc1 -23.6%
N#Cc1cc2c(nc1SCC(=O)N1CCOCC1)CCCCC2 -3.19%
COc1ccc(/C=C/C(=O)Oc2ccc(/C=N/NC(=O)COc3c(C)cccc3C)cc2)cc1 -5.78%
CCN(c1ccccc1)S(=O)(=O)c1cnc[nH]1 21.3%
COc1ccccc1N=Nc1ccc(O)c2ncccc12 -0.842%
COc1cccc(NC(=O)Nc2nnc(Cc3ccccc3F)s2)c1 -18.8%
COc1ccccc1C(=O)NCCC(=O)NNC(=O)Cn1ccc(C(F)(F)F)n1 -21.8%
Nc1nc(Cl)nc2ccc(Br)cc12 -19%
CCN1CCN(/C=N/c2nc3c(s2)CCCC3)CC1 -11.3%
Cn1c(=O)c2c(nc(Oc3cccc(O)c3)n2C)n(C)c1=O -12.2%
Cc1ccc(NC(=O)CCN2C(=O)C3CCCCC3C2=O)cc1[N+](=O)[O-] (stereo not given) 28.3%
O=C(CCCCCn1c(=S)[nH]c2cc3c(cc2c1=O)OCO3)N1CCN(C(=O)c2ccco2)CC1 -18.7%
CCCCOc1ccc(N=Cc2ccc[nH]2)cc1 -5.17%
CCOc1ccc(-c2nc(CSCC(=O)N3CCN(c4cccc(OC)c4)CC3)c(C)o2)cc1 -28.1%
O=C(NCCN1CCCCC1)Nc1ccccc1Cl -21.1%
CCC1CCCCN1CCCNC(=O)CSc1nc2nc(C)c(Cc3ccc(C)cc3)c(C)n2n1 (stereo not given) 7.1%
O=C(Nc1ccc2c(c1)ncn2C1CCCCC1)c1ccco1 -27%
CC(C)(C)c1ccc(C(=O)NC(=S)Nc2nc3c(s2)CCCC3)cc1 -26.4%
N#Cc1nc(-c2ccco2)oc1N1CCN(Cc2ccccc2)CC1 -1.82%
COc1ccc(S(=O)(=O)/C(C#N)=C/Nc2cccc(OC)c2)cc1 -13.2%
CCCC[C@@H]1C[C@H]1[C@@H](NC(=O)c1ccco1)c1ccc(Cl)cc1 -16.9%
Cc1ccc(C(=O)Nc2cccc(C(F)(F)F)c2)cc1NC(=O)c1ccno1 2.88%
Fc1ccc(CO/N=C/C2=C(Cl)c3ccccc3CC2)cc1 -14.4%
COc1ccc(-n2c(C)c(C(C)=O)c(C(C)=O)c2C)cc1 -21.1%
CSc1ncccc1C(=O)N1CCCC(N2CCN(c3ccccc3F)CC2)C1 (stereo not given) 6.57%
CC(=O)N/C(=N\c1nc(C)cc(C)n1)Nc1ccc2ccccc2c1 -10.8%
Cc1ccc(/C=C(\NC(=O)c2ccccc2)C(=O)N2CCCC2C(=O)O)cc1 (stereo not given) -6.42%
COc1ccc(NC(=S)Nc2ccc(C)c(S(=O)(=O)N3CCCCC3)c2)cc1 -33.6%
Oc1ccccc1CNc1ccc(OC(F)(F)F)cc1 -21.3%
CCOc1c2ccc(C(=O)NCc3ccccc3OC)cc2nn1CC -2.38%
CC(O/N=C\c1ccccc1O)C(=O)Nc1ccccc1C(=O)N1CCOCC1 (stereo not given) 4.38%
COc1cccc(N(C(=O)c2cccs2)c2nc3ccccc3s2)c1 -7.54%
CCOc1cc(C#N)c(NC(=O)c2cccnc2Cl)cc1OCC -7.83%
C=CCSc1nc2ccccc2n1C(=O)/C=C/c1cc(OC)c(OC)c(OC)c1 2.52%
O=C(Nc1ccc(N2CCCCC2)cc1)c1ccccn1 14.8%
Cc1cc(C)c(N=C2SCC(=O)N2Cc2ccco2)c(C)c1 13.7%
O=C(NC(=O)c1cccc(F)c1)OC[C@@H]1CCCN2CCCC[C@H]12 -8.55%
CCCCN(C(=O)COc1ccc(C)cc1OC)c1c(N)n(CCC)c(=O)[nH]c1=O -8.36%
Cc1cc(C)c2c(c1)/C(=N/NS(=O)(=O)c1ccc(Br)cc1)CCC2 -11.3%
Cc1ccc(N(C)C(=O)CN(C)S(=O)(=O)c2ccc3c(c2)n(C)c(=O)c(=O)n3C)cc1 -5.74%
CCC(=O)Nc1cc2nn(-c3ccc(C)cc3)nc2cc1C -26.2%
O=C1C(Cc2ccccc2)Nc2ncnc(N3CCN(c4ccccc4)CC3)c2N1Cc1ccccc1 (stereo not given) -9.33%
O=C(CSC(=S)N1CCCCC1)Nc1ncc2c(n1)CCCC2=O -1.31%
N#Cc1c(SCC(=O)Nc2nccs2)nc2c(c1-c1ccco1)CCCC2 31.6%
CCN1C(=O)[C@H]2[C@@H](c3ccc(C)cc3)N3C(=O)N(c4ccc(C)cc4)C(=O)[C@@]3(C)[C@H]2C1=O 14.5%
CC(C)Cc1csc(NC(=O)c2ccc(F)cc2)c1C(=O)O -14.2%
CCOC(=O)c1ccc(NC(=S)NC(=O)C2CCCC2)cc1 -32%
CCOC(=O)c1ccc(Nc2ncnc3nc[nH]c23)cc1 1.84%
COc1ccc(C(=O)N2CCN=C2SCc2cccnc2)cc1OC 3.94%
COc1ccc(NC(C)=O)cc1NC(=O)CN1CCN(CC(=O)Nc2ccccc2Cl)CC1 -18.4%
CC1(C)CC(=O)C2=C(C1)N(Cc1ccccc1)C(=O)C2(NC(=O)C(C)(C)C)C(F)(F)F (stereo not given) 1.22%
Cc1ccc(C(=O)CSc2cnc3ccccc3n2)cc1C -15.7%
C/C(=N\NC1=NCCN1)c1ccc(N)c([N+](=O)[O-])c1 -5.31%
Cc1ccc(OCC(=O)Nc2ccccc2C(=O)N2CCCCC2)cc1 -11.1%
CCN(CC)S(=O)(=O)c1cccc(NC(=O)CCNC(=O)NC23CC4CC(CC(C4)C2)C3)c1 -25.2%
Cc1cccc(CS(=O)(=O)Cc2ccc(C(=O)NCc3cccs3)o2)c1 -20.7%
CC(C)OCCCn1c(NN)nc2ccccc2c1=O -8.01%
COc1nc(N)c(C#N)c(-c2ccc(N(C)CCC#N)cc2)c1C#N -15.4%
CCCSc1nnc(CNS(=O)(=O)c2ccc(C)cc2)n1C 15.3%
Cc1ccc(CSCC(=O)N(C)CC(=O)Nc2ccc(C)cc2)cc1 -13.1%
COc1ccc(O)c(-c2c(-c3ccc(Cl)cc3)n[nH]c2C)c1 -9.04%
COc1ccc(NCc2nnc(SCC(=O)Nc3cc(C(F)(F)F)ccc3Cl)o2)cc1 -17.5%
O=C(CCCc1nc(-c2ccccc2Cl)no1)NC1CCCC1 8.17%
COc1ccc(CC(C)Nc2cccc(SC)c2)cc1 (stereo not given) -7.7%
O=C(CN(Cc1ccccc1Cl)S(=O)(=O)c1ccc(Cl)cc1)N/N=C/c1ccc(C(=O)O)cc1 2.93%
Cc1ccc(N=Nc2ccc3ccccc3c2O)cc1 6.26%
C=CCn1c(=NC(=O)C2CC2)sc2cc(NC(C)=O)ccc21 2.06%
CCCCNC(=O)C(=O)N/N=C/c1ccc(C(=O)OC)cc1 -8.74%
O=c1cc(-c2ccccc2)c2ccc(O)cc2o1 -13%
CC(=O)c1ccc(NC(=O)C2CCN(S(=O)(=O)c3cccc4cccnc34)CC2)cc1 -9.15%
COc1ccc(NC(=S)Nc2ccc(F)cc2)c(OC)c1 -12.6%
O=C(CSc1ccc(Br)cc1)Nc1ccccc1N1CCOCC1 -9.45%
COc1cc(C(=O)N2CCSCC2)ccc1OC1CCN(C(C)=O)CC1 -1.88%
COc1ccccc1Oc1ccc2c(c1)C(=O)N(c1ccc(Br)c3cccnc13)C2=O -24.3%
Cc1c(Cl)cccc1NC(=O)Nc1cnccn1 -29.6%
CCN(CC)c1ccc(CNc2nc3ccccc3n2CCN2CCOCC2)cc1 -31.2%
CN(C(=O)c1ccc2c(c1)SC1=NS(=O)(=O)CCN12)C(c1ccccc1)c1ccccc1 4.39% [at 10 µM]
O=c1o[nH]c(-c2ccccc2)c1-c1ccccc1 5.38%
O=C(Nc1cccc(Cl)c1)N1CCOCC1 -24.5%
CCOC(=O)C1(Cc2ccc(OC)cc2)CCN(C(=O)c2csc(C)n2)CC1 -3.83%
Cc1ccccc1-c1nc2sc3c(c2c(=O)n1N)CCCC3 -10.4%
Cn1c(=O)cc(SCC(=O)N2CCN(C(=O)c3ccco3)CC2)c2ccccc21 -11.5%
Cc1[nH]c2ccccc2c1C(C[N+](=O)[O-])c1cccs1 (stereo not given) -1.12%
COc1cccc(-c2cc3nc4c(c(NCC(C)(C)CN(C)C)n3n2)CCCC4)c1 -15.6%
CCOc1ccc(NC(=O)C2CCCN(c3nn4c(=O)cc(C)nc4s3)C2)cc1 (stereo not given) 9.81%
Cc1ccc2nc(-c3ccccc3NC(=O)CCC(=O)O)c(=O)[nH]c2c1 11.3%
N#CC1=C(N)Oc2cc(N)ccc2C1c1ccccc1Cl (stereo not given) -13.4%
Cc1cc(Nc2ccc3c(c2)OCCO3)c2cc(Cl)ccc2n1 -28.1%
CCn1nc(C)c(/C=N/NC(=O)c2c[nH]c3ccccc23)c1C 4.32%
N#Cc1c(N)nc(SCc2ccncc2)c(C#N)c1-c1cccs1 -23%
CCOc1ccc(N(CC(=O)NC2CCCCC2)C(=O)CCC(=O)Nc2nc(C)cs2)cc1 -1.1%
CCSc1nnc(-c2ccc(S(=O)(=O)NCc3cccs3)cc2)o1 -22.9%
O=C(c1cc2c(s1)-c1ccccc1OC2)N1CCN(c2ccccc2)CC1 -1.28%
Cc1cc(/C=C2/C(=O)NN(c3ccccc3)C2=O)c(C)n1-c1ccc(O)cc1 -1.39%
C/C(=N\Nc1nncc2ccccc12)c1ccc(Cl)c([N+](=O)[O-])c1 4.2%
Cc1cc(Cl)ccc1OCCCC(=O)N1CCOCC1 4.58%
CCC(NC(=S)NC1CCCCC1)c1ccccc1 (stereo not given) 3.39%
CCN(CC(=O)Nc1c(F)cccc1F)C(=O)Cc1n[nH]c(=O)c2ccccc12 -8.1%
COC(=O)C1=C(C)N(CCCC(=O)O)C(=O)NC1c1ccc(C#N)cc1 (stereo not given) -11.5%
O=C(CN1CCCCC1)Nc1cccc2c1OCO2 -20.8%
CC(CN1CCOCC1)OC(=O)C(c1ccccc1)c1ccccc1 (stereo not given) 3.47%
O=C(O)CSCC(=O)Nc1ccc(C2CCCCC2)cc1 -19.7%
Cc1ccnc(NC(c2ccsc2)c2ccc3ccc(C)nc3c2O)c1 (stereo not given) 77.1%
